Reference: PubChem BioAssay AID1159580 (chemical genetic matrix, 2015)
Out of some 5,500 compounds screened, about 2,000 (36%) were called active. Another 18% or so got no clear call; they are omitted. No stated cut-off is given here; in the data, active means normalized growth mostly below about 0.91 (no sharp cut-off); inconclusive means no clear call, values can overlap the other calls; inactive means mostly above about 0.92. The list shows a part of the results.

Assay: chemical genetic growth profiling, strain panel (AID 1159580);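 further: tested at 20 µM; growth read once vehicle control cultures reached saturation at 30 °C; 1 = growth at the plate median or of vehicle wells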
Details: growth OD

Measured: normalized growth

CCN(CC)CCOc1ccc2c(c1)C(=O)c1cc(OCCN(CC)CC)ccc1-2
inactive: S. cerevisiae deletion strains, locus YJR075W, strain HOC1, stronger effect = lower value 0.998 | S. cerevisiae deletion strains, locus YKL009W, strain mrt4, stronger effect = lower value 0.973 | S. cerevisiae deletion strains, locus YKL068W, stronger effect = lower value 0.975 | S. cerevisiae deletion strains, locus YKL085W, strain MDH1 (second series), stronger effect = lower value 1.02 | S. cerevisiae deletion strains, locus YKL085W, strain MDH1, stronger effect = lower value 1.02 | S. cerevisiae deletion strains, locus YKL160W, strain elf1, stronger effect = lower value 0.96 | S. cerevisiae deletion strains, locus YKL190W, strain CNB1, stronger effect = lower value 0.991 | S. cerevisiae deletion strains, locus YKR001C, strain vps1, stronger effect = lower value 0.986 | S. cerevisiae deletion strains, locus YKR026C, strain gcn3, stronger effect = lower value 0.98 | S. cerevisiae deletion strains, locus YKR091W, strain srl3, stronger effect = lower value 0.982 | S. cerevisiae deletion strains, locus YLL001W, strain dnm1, stronger effect = lower value 1.01 | S. cerevisiae deletion strains, locus YLL026W, stronger effect = lower value 0.992 | S. cerevisiae deletion strains, locus YLL041C, strain sdh2, stronger effect = lower value 0.998 | S. cerevisiae deletion strains, locus YLR027C, strain aat2, stronger effect = lower value 0.996 | S. cerevisiae deletion strains, locus YLR039C, strain RIC1, stronger effect = lower value 0.963 | S. cerevisiae deletion strains, locus YLR058C, strain SHM2, stronger effect = lower value 0.994 | S. cerevisiae deletion strains, locus YLR102C, strain apc9, stronger effect = lower value 0.975 | S. cerevisiae deletion strains, locus YLR113W, strain HOG1, stronger effect = lower value 0.988 | S. cerevisiae deletion strains, locus YLR221C, strain rsa3, stronger effect = lower value 0.993 | S. cerevisiae deletion strains, locus YLR258W, strain gsy2, stronger effect = lower value 0.979 | S. cerevisiae deletion strains, locus YLR262C, strain YPT6 (second series), stronger effect = lower value 1.05 | S. cerevisiae deletion strains, locus YLR262C, strain YPT6, stronger effect = lower value 0.96 | S. cerevisiae deletion strains, locus YLR268W, strain sec22, stronger effect = lower value 0.984 | S. cerevisiae deletion strains, locus YLR320W, strain mms22, stronger effect = lower value 0.995 | S. cerevisiae deletion strains, locus YLR330W, strain CHS5, stronger effect = lower value 0.988 | S. cerevisiae deletion strains, locus YLR342W, strain FKS1 (second series), stronger effect = lower value 1.01 | S. cerevisiae deletion strains, locus YLR342W, strain FKS1, stronger effect = lower value 0.981 | S. cerevisiae deletion strains, locus YLR357W, strain rsc2, stronger effect = lower value 0.963 | S. cerevisiae deletion strains, locus YLR370C, strain arc18, stronger effect = lower value 0.987 | S. cerevisiae deletion strains, locus YLR371W, strain rom2, stronger effect = lower value 0.961 | S. cerevisiae deletion strains, locus YLR384C, strain iki3, stronger effect = lower value 0.984 | S. cerevisiae deletion strains, locus YLR418C, strain cdc73, stronger effect = lower value 1.06 | S. cerevisiae deletion strains, locus YML016C, strain PPZ1, stronger effect = lower value 0.995 | S. cerevisiae deletion strains, locus YML032C, strain rad52, stronger effect = lower value 0.968 | S. cerevisiae deletion strains, locus YML120C, strain ndi1, stronger effect = lower value 0.985 | S. cerevisiae deletion strains, locus YML124C, strain tub3, stronger effect = lower value 0.987 | S. cerevisiae deletion strains, locus YMR058W, strain fet3, stronger effect = lower value 0.994 | S. cerevisiae deletion strains, locus YMR078C, strain ctf18, stronger effect = lower value 0.978 | S. cerevisiae deletion strains, locus YMR125W, strain sto1, stronger effect = lower value 0.978 | S. cerevisiae deletion strains, locus YMR129W, stronger effect = lower value 0.982 | S. cerevisiae deletion strains, locus YMR205C, strain PFK2, stronger effect = lower value 0.969 | S. cerevisiae deletion strains, locus YMR223W, strain ubp8, stronger effect = lower value 0.982 | S. cerevisiae deletion strains, locus YMR231W, strain pep5, stronger effect = lower value 0.99 | S. cerevisiae deletion strains, locus YMR263W, strain SAP30, stronger effect = lower value 1 | S. cerevisiae deletion strains, locus YMR307W, strain GAS1, stronger effect = lower value 1.09 | S. cerevisiae deletion strains, locus YNL067W, strain RPL9B, stronger effect = lower value 0.999 | S. cerevisiae deletion strains, locus YNL071W, strain lat1, stronger effect = lower value 0.988 | S. cerevisiae deletion strains, locus YNL128W, strain TEP1, stronger effect = lower value 0.987 | S. cerevisiae deletion strains, locus YNL153C, strain GIM3, stronger effect = lower value 1.01 | S. cerevisiae deletion strains, locus YNL183C, strain NPR1, stronger effect = lower value 0.939 | S. cerevisiae deletion strains, locus YNL209W, strain ssb2, stronger effect = lower value 0.976 | S. cerevisiae deletion strains, locus YNL233W, strain BNI4, stronger effect = lower value 1.02 | S. cerevisiae deletion strains, locus YNL248C, strain rpa49, stronger effect = lower value 0.98 | S. cerevisiae deletion strains, locus YNL250W, strain rad50, stronger effect = lower value 0.983 | S. cerevisiae deletion strains, locus YNL271C, strain bni1, stronger effect = lower value 0.993 | S. cerevisiae deletion strains, locus YNL298W, strain CLA4, stronger effect = lower value 0.971 | S. cerevisiae deletion strains, locus YNL307C, strain MCK1, stronger effect = lower value 0.975 | S. cerevisiae deletion strains, locus YNL322C, strain KRE1 (second series), stronger effect = lower value 0.96 | S. cerevisiae deletion strains, locus YNL322C, strain KRE1, stronger effect = lower value 0.983 | S. cerevisiae deletion strains, locus YNR049C, strain mso1, stronger effect = lower value 0.968 | S. cerevisiae deletion strains, locus YNR052C, strain pop2, stronger effect = lower value 0.975 | S. cerevisiae deletion strains, locus YOL006C, strain TOP1, stronger effect = lower value 1.02 | S. cerevisiae deletion strains, locus YOL012C, strain htz1 0.871 | S. cerevisiae deletion strains, locus YOL147C, strain pex11, stronger effect = lower value 0.992 | S. cerevisiae deletion strains, locus YOR001W, strain rrp6, stronger effect = lower value 0.988 | S. cerevisiae deletion strains, locus YOR061W, strain CKA2, stronger effect = lower value 0.994 | S. cerevisiae deletion strains, locus YOR069W, strain VPS5, stronger effect = lower value 0.996 | S. cerevisiae deletion strains, locus YOR070C, strain gyp1, stronger effect = lower value 0.989 | S. cerevisiae deletion strains, locus YOR080W, strain dia2, stronger effect = lower value 0.983 | S. cerevisiae deletion strains, locus YOR083W, strain WHI5, stronger effect = lower value 0.968 | S. cerevisiae deletion strains, locus YOR106W, strain vam3, stronger effect = lower value 0.944 | S. cerevisiae deletion strains, locus YOR136W, strain idh2, stronger effect = lower value 0.985 | S. cerevisiae deletion strains, locus YOR144C, strain elg1, stronger effect = lower value 0.97 | S. cerevisiae deletion strains, locus YOR184W, strain ser1, stronger effect = lower value 0.976 | S. cerevisiae deletion strains, locus YOR231W, strain MKK1, stronger effect = lower value 0.985 | S. cerevisiae deletion strains, locus YOR265W, strain rbl2, stronger effect = lower value 0.976 | S. cerevisiae deletion strains, locus YOR270C, strain vph1, stronger effect = lower value 1.07 | S. cerevisiae deletion strains, locus YOR290C, strain snf2, stronger effect = lower value 0.964 | S. cerevisiae deletion strains, locus YOR316C, strain cot1, stronger effect = lower value 0.995 | S. cerevisiae deletion strains, locus YPL051W, strain arl3, stronger effect = lower value 0.97 | S. cerevisiae deletion strains, locus YPL055C, strain LGE1, stronger effect = lower value 1.02 | S. cerevisiae deletion strains, locus YPL078C, strain atp4, stronger effect = lower value 0.981 | S. cerevisiae deletion strains, locus YPL106C, strain sse1, stronger effect = lower value 0.979 | S. cerevisiae deletion strains, locus YPL240C, strain hsp82, stronger effect = lower value 0.996 | S. cerevisiae deletion strains, locus YPL241C, strain CIN2, stronger effect = lower value 0.971 | S. cerevisiae deletion strains, locus YPL256C, strain CLN2, stronger effect = lower value 0.979 | S. cerevisiae deletion strains, locus YPR119W, strain clb2, stronger effect = lower value 0.988 | S. cerevisiae deletion strains, locus YPR141C, strain kar3, stronger effect = lower value 0.989 | S. cerevisiae deletion strains, locus YPR163C, strain tif3, stronger effect = lower value 0.97 | S. cerevisiae deletion strains, locus YPR167C, strain met16, stronger effect = lower value 1 | S. cerevisiae deletion strains, strain wtn01, stronger effect = lower value 0.993 | S. cerevisiae strains, strain wild type, stronger effect = lower value 0.995
